Holding throughout (conditions): modulator concentration 10 µM
Assay [1] deals with RAW-Dual (murine macrophage reporter line). Description: NF-kB reporter (SEAP) activity fold change vs agonist alone; higher = enhanced NF-kB activity. Summed up: (§1)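 Overnight stimulation with a PRR agonist followed pre-incubation for 1 hour at 37 °C with compound at 10 μM final. This was done in RAW-Dual murine macrophage reporter cells seeded at 50 000 per well in 384-well plates. NF-κB (SEAP, QUANTI-Blue absorbance at 620 nm) and IRF (Lucia luciferase, QUANTI-Luc luminescence) were read from the supernatant. Each reporter's fold change relative to the mean agonist-only control on the same plate was averaged over replicate plates.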

Assay [2] shares this test system. Description: IRF reporter (Lucia luciferase) activity fold change vs agonist alone; higher = enhanced IRF activity. Summed up:
as §1

Assay [3] shares this test system. Description: viability score (confluency relative to resting cells, overnight) (fraction); higher = more viable, active = viable (0.7 or more). The method in brief: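 Confluency was the readout: RAW-Dual macrophages were imaged with IncuCyte after an overnight exposure to compound at 10 μM final. IncuCyte software produced two masks over all imaged wells. The viability score expresses confluency against resting cells, and both masks had to exceed 70% of resting cells for a compound to meet the cutoff.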

The mark [4] stands for this setting: agonist: CpG ODN 1826 0.5 ug/mL.

Drawing on the supplement of paper PMC10646978, this text covers NF-kB reporter, IRF reporter and viability score for 13 molecules.

± gives the standard deviation.

`COC(=O)c1cc(NC(=O)C2CCCC2)cc(C(=O)OC)c1`: the NF-kB reporter in assay [1] (setting [4]) is 0.969 ± 0.18; in assay [1] (agonist: LPS 0.1 ug/mL) it was 1 ± 0.13; in assay [1] (agonist: MPLA […]), 1.15 ± 0.13. Besides, the IRF reporter amounted to 0.871 ± 0.09 in assay [2] (agonist: 3'3'-cGAMP 10 ug/mL), 1.13 ± 0.28 in assay [2] (agonist: LPS 0.1 ug/mL) and 0.97 ± 0.14 in assay [2] (agonist: MPLA […]). For the same molecule, the viability score in assay [3] is 0.633 (inactive).

Take `Cc1ccc(-c2ccc3nnc(CCC(=O)NCc4ccc(C(F)(F)F)cc4)n3n2)cc1C`: the figures for the NF-kB reporter in assay [1] (setting [4]), in assay [1] (agonist: LPS 0.1 ug/mL) and in assay [1] (agonist: MPLA […]) were 0.671 ± 0.041, 1.04 ± 0.086 and 1.04 ± 0.07, respectively. Also, the values for the IRF reporter in assay [2] (agonist: 3'3'-cGAMP 10 ug/mL), in assay [2] (agonist: LPS 0.1 ug/mL) and in assay [2] (agonist: MPLA […]) were 0.747 ± 0.047, 1.15 ± 0.23 and 1.16 ± 0.41, respectively. Moreover, the viability score in assay [3] is 0.94 (active).

For `COc1cc2c(Oc3ccc4[nH]c(C)cc4c3F)ncnc2cc1OCCCN1CCCC1`, the NF-kB reporter in assay [1] (setting [4]) was 0.607 ± 0.097; in assay [1] (agonist: LPS 0.1 ug/mL), 1.03 ± 0.052; in assay [1] (agonist: MPLA […]), 1.09 ± 0.11. In addition, the IRF reporter in assay [2] (agonist: 3'3'-cGAMP 10 ug/mL) turned out to be 0.927 ± 0.043; in assay [2] (agonist: LPS 0.1 ug/mL), 1.22 ± 0.082; in assay [2] (agonist: MPLA […]) it was 1.35 ± 0.12. Further, the viability score in assay [3] was 1 (active).

In the case of `Brc1ccc(-c2cc(-c3ccccc3)nc(N3CCOCC3)n2)cc1`, the NF-kB reporter in assay [1] (setting [4]) was 0.81 ± 0.087; in assay [1] (agonist: LPS 0.1 ug/mL) it was 0.995 ± 0.11; in assay [1] (agonist: MPLA […]) it was 1.12 ± 0.13. Further, the figures for the IRF reporter in assay [2] (agonist: 3'3'-cGAMP 10 ug/mL), in assay [2] (agonist: LPS 0.1 ug/mL) and in assay [2] (agonist: MPLA […]) were 0.977 ± 0.059, 1.35 ± 0.25 and 1.59 ± 0.38, respectively. In addition, in assay [3], the viability score is 1.01 (active).

Turning to `c1ccc(CNc2nc(N3CCOCC3)nc(N3CCOCC3)n2)cc1`, the NF-kB reporter in assay [1] (setting [4]) was determined as 0.882 ± 0.24; in assay [1] (agonist: LPS 0.1 ug/mL) it was 0.947 ± 0.079; in assay [1] (agonist: MPLA […]), 0.987 ± 0.081. For the same molecule, the IRF reporter in assay [2] (agonist: 3'3'-cGAMP 10 ug/mL) stood at 0.758 ± 0.027; in assay [2] (agonist: LPS 0.1 ug/mL), 1.09 ± 0.12; in assay [2] (agonist: MPLA […]), 1.24 ± 0.21. The viability score in assay [3] was 0.991 (active).

Regarding `Cc1ccc(N2C(=O)C(=Cc3cccc([N+](=O)[O-])c3)SC2=S)cc1`, the results for the NF-kB reporter in assay [1] (setting [4]), in assay [1] (agonist: LPS 0.1 ug/mL) and in assay [1] (agonist: MPLA […]) were 0.957 ± 0.088, 0.944 ± 0.08 and 0.949 ± 0.11, respectively. The IRF reporter in assay [2] (agonist: 3'3'-cGAMP 10 ug/mL) was 0.623 ± 0.035; in assay [2] (agonist: LPS 0.1 ug/mL), 1.26 ± 0.19; in assay [2] (agonist: MPLA […]), 1.38 ± 0.29. Also, the viability score in assay [3] is 0.996 (active).

On to `O=C(c1ccccc1)c1ccc2n1CCC2C(=O)O` (stereo unspecified), for which the NF-kB reporter in assay [1] (setting [4]) is 0.921 ± 0.13; in assay [1] (agonist: LPS 0.1 ug/mL), 1.09 ± 0.14; in assay [1] (agonist: MPLA […]), 0.895 ± 0.073. Besides, the IRF reporter in assay [2] (agonist: 3'3'-cGAMP 10 ug/mL) was found to be 0.94 ± 0.048; in assay [2] (agonist: LPS 0.1 ug/mL), 1.15 ± 0.26; in assay [2] (agonist: MPLA […]), 1.04 ± 0.16. In addition, the viability score in assay [3] was 0.996 (active).

Regarding `Fc1ccc2ccccc2c1`, the NF-kB reporter in assay [1] (setting [4]) was found to be 0.958 ± 0.077; in assay [1] (agonist: LPS 0.1 ug/mL), 0.979 ± 0.16; in assay [1] (agonist: MPLA […]) it was 1.01 ± 0.13. The IRF reporter in assay [2] (agonist: 3'3'-cGAMP 10 ug/mL) is 1.03 ± 0.033; in assay [2] (agonist: LPS 0.1 ug/mL), 1.12 ± 0.12; in assay [2] (agonist: MPLA […]) it was 1.15 ± 0.18. Moreover, in assay [3], the viability score was 1.01 (active).

As for `COc1cccc(CC(=O)N2CCC(Oc3ccc4ccccc4n3)C2)c1` (stereo unspecified), the NF-kB reporter was found to be 0.762 ± 0.04 in assay [1] (setting [4]), 1.18 ± 0.14 in assay [1] (agonist: LPS 0.1 ug/mL) and 1 ± 0.077 in assay [1] (agonist: MPLA […]). Moreover, the IRF reporter is 0.938 ± 0.056 in assay [2] (agonist: 3'3'-cGAMP 10 ug/mL), 1.18 ± 0.14 in assay [2] (agonist: LPS 0.1 ug/mL) and 1.24 ± 0.25 in assay [2] (agonist: MPLA […]). Moreover, the viability score in assay [3] is 1 (active).

With `CN(C)C(CNC(=O)NCc1ccc(F)cc1)c1ccc2c(c1)CCO2` (stereo unspecified), the NF-kB reporter in assay [1] (setting [4]) turned out to be 0.838 ± 0.048; in assay [1] (agonist: LPS 0.1 ug/mL), 1.09 ± 0.092; in assay [1] (agonist: MPLA […]) it was 1.04 ± 0.055. Moreover, the IRF reporter in assay [2] (agonist: 3'3'-cGAMP 10 ug/mL) was 1.12 ± 0.064; in assay [2] (agonist: LPS 0.1 ug/mL), 1 ± 0.062; in assay [2] (agonist: MPLA […]) it was 0.804 ± 0.12. Also, the viability score in assay [3] is 0.994 (active).

Regarding `CC1(C)CC(=O)C2=C(C1)OC(N)=C(C#N)C2C1CC=CCC1` (stereo unspecified), the NF-kB reporter in assay [1] (setting [4]) came out at 1.02 ± 0.061; in assay [1] (agonist: LPS 0.1 ug/mL), 1.08 ± 0.099; in assay [1] (agonist: MPLA […]) it was 1.11 ± 0.068. The IRF reporter in assay [2] (agonist: 3'3'-cGAMP 10 ug/mL) is 1.23 ± 0.041; in assay [2] (agonist: LPS 0.1 ug/mL), 1.29 ± 0.18; in assay [2] (agonist: MPLA […]), 1.14 ± 0.12. Besides, the viability score in assay [3] was 0.9 (active).

Regarding `CC12CCC(CC1)C(C)(C)O2`, the NF-kB reporter in assay [1] (setting [4]) stood at 1.17 ± 0.28; in assay [1] (agonist: LPS 0.1 ug/mL), 1.05 ± 0.14; in assay [1] (agonist: MPLA […]), 0.968 ± 0.074. Moreover, the IRF reporter came to 0.956 ± 0.033 in assay [2] (agonist: 3'3'-cGAMP 10 ug/mL), 1.21 ± 0.15 in assay [2] (agonist: LPS 0.1 ug/mL) and 1.15 ± 0.12 in assay [2] (agonist: MPLA […]). Besides, the viability score in assay [3] was 0.994 (active).

Turning to `Cc1cc(CNC(=O)CCc2ccc(C(F)(F)F)cc2)c(C)o1`, the NF-kB reporter in assay [1] (setting [4]) came out at 1.09 ± 0.061; in assay [1] (agonist: LPS 0.1 ug/mL), 1.01 ± 0.089; in assay [1] (agonist: MPLA […]), 0.877 ± 0.038. Besides, the IRF reporter turned out to be 1.2 ± 0.069 in assay [2] (agonist: 3'3'-cGAMP 10 ug/mL), 1.14 ± 0.068 in assay [2] (agonist: LPS 0.1 ug/mL) and 1.25 ± 0.33 in assay [2] (agonist: MPLA […]). Further, in assay [3], the viability score was 0.957 (active).
